High-throughput results: PubChem BioAssay, National Center for Advancing Translational Sciences (NCATS)
VP16 counter: counter-screen for ROR gamma inhibitors: Gal4-VP16 reporter; Potency, µM (series often up to 53.6 µM), for inactives: top-dose activity, negative = inhibition, usual class: inhibitors; Drosophila S2 Gal4-VP16 UAS-luciferase, luminescence, 20 h; 310,000 tested, 3.5% active;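 also: Gal4-VP16 expression switched on by copper sulfate through the metallothionein promoter; potency is read from the fitted curve at half-maximal effect; % is scaled to controls: 0 for no effect and ±100 for the full control effect; nearly all actives have a fitted effect of over 50% in size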
CtBP-E1A inh: CtBP/E1A binding inhibition | AlphaScreen GST-E1A/His-CtBP binding, 1536-well; stronger effect = lower value | AID 651724 | 340,000 tested, 0.49% active | activity change, % (test concentration not listed); in the data active = activity change below about -65%; inconclusive = mostly about -30% to -63%; also: % is scaled to controls: 0 for no effect and ±100 for the full control effect
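Steps: dispense buffer (Tris pH 8.0, NaCl 300 mM, TCEP 1 mM, BSA, Tween 20); add 5X protein mix (GST-E1A, His-CtBP, 125 nM each); pin 23 nL compound; 2 h at 37 °C, dark; add 5X beads (50 ug/mL); 1 h; read.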
MBNL1 CUG block: blocks human MBNL1 binding to CUG repeat RNA; Potency, µM (highest dose often 57.5 µM), for the others: at the top dose activity change, negative = inhibition, actives largely listed as inhibitors; 280,000 tested, 0.036% active; TR-FRET MBNL1-His/biotin-(CUG)12 binding, 665/545 ratio; active = well fitted inhibition curve with a large enough effect in the signal ratio, with a control signal flat, not every such curve was filed as active; inconclusive = small, poorly fitted or top-dose-only effect, or effect the other way, or a change in a side signal; inactive = no such curve, though single readings can be large or run the other way; the % refers to the signal ratio; also: potency is read from the fitted curve at half-maximal effect; % is scaled to controls: 0 for no effect and ±100 for the full control effect
Target sequence (Q9NR56 whole entry, looked up): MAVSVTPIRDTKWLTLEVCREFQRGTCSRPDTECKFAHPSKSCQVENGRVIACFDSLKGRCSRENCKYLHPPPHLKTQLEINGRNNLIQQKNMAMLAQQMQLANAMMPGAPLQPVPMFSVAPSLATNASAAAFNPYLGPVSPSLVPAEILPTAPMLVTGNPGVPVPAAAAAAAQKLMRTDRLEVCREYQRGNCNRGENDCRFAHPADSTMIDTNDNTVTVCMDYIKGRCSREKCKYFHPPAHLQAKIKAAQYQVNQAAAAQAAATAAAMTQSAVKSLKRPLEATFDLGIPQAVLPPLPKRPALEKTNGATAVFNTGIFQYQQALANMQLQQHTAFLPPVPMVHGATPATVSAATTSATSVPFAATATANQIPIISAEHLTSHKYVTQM
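His-tagged MBNL1 binding to biotinylated (CUG)12 RNA was measured by TR-FRET using terbium anti-His antibody (0.055 ng/ul final) and streptavidin-XL665 (5 nM final). Compounds were titrated 92 nM to 58 uM; 60 min at room temperature.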
RORgamma inh: blocks mouse ROR gamma transcriptional activity; P51450; Drosophila S2 Gal4-RORgamma UAS-luciferase reporter, 20 h; Potency, µM (highest dose often 53.6 µM), inactives show at the top dose activity change, negative = inhibition, actives largely listed as inhibitors; 310,000 tested, 5.4% active; AID 2551; also: potency is read from the fitted curve at half-maximal effect; % is scaled to controls: 0 for no effect and ±100 for the full control effect; nearly all actives have a fitted effect of over 60% in size
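ROR gamma transcriptional activity was tracked as Gal4-UAS luciferase output in stably transfected Drosophila Schneider cells, with compound added 1 hr before 700 uM copper sulfate induction and a 20 hr ambient-temperature incubation.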
CBFb RUNX1 block: blocks binding between human CBF-beta and RUNX1; Potency, µM (titrated, usually from 59.8 µM), for inactives: at the top dose activity, negative = inhibition, actives largely listed as inhibitors; 230,000 tested, under 10 active; AID 1477; Q01196+Q13951; AlphaScreen CBFb-His/RUNX1-biotin binding, biochemical; also: % of control where 0% means no effect
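Compounds were screened at multiple concentrations against a preformed CBF-beta(His)/RUNX1(biotin) complex (30 nM of each) for 15 min at room temperature, followed by 90 min with nickel and streptavidin beads and AlphaScreen reading.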
Six1-Eya2 blk: inhibitors of human Six1/Eya2 interaction; activity change, % (test concentration not listed); AID 651725; 360,000 tested, 0.56% active; AlphaScreen GST-Six1/His-Eya2 binding, biochemical; stronger effect = lower value; Q15475+O00167; in the data active = activity change below about -65%; inconclusive = mostly about -30% to -63%; also: % is scaled to controls: 0 for no effect and ±100 for the full control effect
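Compounds are tested against tagged Six1 and Eya2 proteins bridged by glutathione donor and nickel acceptor beads; after a one-hour incubation at 37 °C without light, AlphaScreen emission is recorded.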
Numbers without * were called inactive; ? = inconclusive; . = no result given; [ ] = dose if it differs, or a comment. This is a sample that favours compounds with a hit; in the whole collection about 5.5% have one here. Unless noted, calls follow the shape of the dose curve; as a rule, active = well fitted curve in the direction sought with a large enough effect; inconclusive = small, poorly fitted or top-dose-only effect, or another doubt; inactive = no such curve, though single readings can be large; an effect the other way counts as inactive or inconclusive.

SMILES | VP16 counter | CtBP-E1A inh | MBNL1 CUG block | RORgamma inh | CBFb RUNX1 block | Six1-Eya2 blk
Cn1nnc(NC(=S)NC(=O)/C=C/c2ccco2)n1 | -8% | 1 | 14% | 2% | -4% | -9
CC1(C)C(O)C=C[C@@]2(C)C1CC(=O)O[C@@]1(C)C3=CC(=O)OC(c4ccoc4)[C@]3(C)CCC21 (some centres not stated) | -3% | . | . | 33% | 9% | .
CCc1ccccc1Nc1nn2c(=O)c3ccc(C(=O)NCc4ccccn4)cc3nc2s1 | -1% | -79* | 15% | ? | . | ?
O=C(NCc1cc([N+](=O)[O-])ccc1O)c1cccnc1Sc1ccccc1 | 11µM* | -1 | ? | 10µM* | . | -14
Cc1nc(N/N=C/c2ccccn2)sc1C | 0.5µM* | ? | ? | 0.11µM* | ? | ?
COc1ccccc1CNC(=O)CSc1ccc(-c2ccncc2)nn1 | 8% | . | 7% | 0% | -1% | -2
CCOc1ccc(NC(=S)N(CC)Cc2ccccc2)cc1 | 0% | . | 1% | 14µM* | -2% | .
FC(F)(F)c1cc(CN2CCCC3(CCNCC3)C2)cc(C(F)(F)F)c1 | 3% | . | . | 15% | . | .
CCN(CC)c1ccc(/C=N/NC(=O)Nc2nonc2N)cc1 | -99% | -1 | -23% | 7.1µM* | -7% | -25
COc1cc(-c2nc3ccccn3c2/N=C/c2ccccc2)ccc1O | -5% | -18 | ? | 13µM* | -2% | -15
COc1ccc(OC)c(C(=O)/C=C/c2cccnc2)c1 | 2.8µM* | 0 | 0% | 7.9µM* | . | 4
COc1cccc(CNc2cnc3ccccc3c2)c1O | 10µM* | 4 | ? | ? | 6% | -1
C/C(=N\NC(=O)c1ccccc1O)c1c(O)cc(C)oc1=O | 2.5µM* | ? | 9% | 0.89µM* | -15% | ?
C=CCn1c(-c2csc(-c3ccc(OC)c(OC)c3)n2)n[nH]c1=S | ? | -6 | 86% | 2µM* | -13% | ?
Cc1ccccc1-n1nnnc1Sc1nnnn1-c1ccccc1 | ? | 1 | -2% | ? | 4% | -1
CCc1ccc(CN2CCC(Oc3ccc(C(=O)NCc4ccccn4)cc3)CC2)o1 | -19% | 10 | -8% | 4% | . | -3
CCCC(=O)N/C(N)=N/c1nc2ccccc2o1 | -29% | -8 | . | 10µM* | 3% | -3
CCCc1cc(C(=O)NNC(=S)Nc2cccc(C)c2)cs1 | ? | -18 | 2% | 2.2µM* | 18% | -18
O=C(c1ccc(N2CCOCC2)c([N+](=O)[O-])c1)N1CCCC(C(F)(F)F)C1 (configuration not stated) | . | -1 | . | . | . | 8
O=C1Nc2ccccc2C1=Nc1ccc2[nH]c3ccccc3c2c1 | . | 0 | . | . | . | -17
O=C(N/N=C/c1ccccn1)c1ccncc1 | 3% | . | 16% | 1% | . | -75*
CCC[C@@H](CN[C@@H](CNC)[C@H](C)CC)NCC1CCC(C(C)(C)C)CC1 (some centres not stated) | ? | -7 | 4% | 11µM* | . | 4
CCCCN(CCCC)C(=O)CSc1nnc2n(C)c(=O)c3c4c(sc3n12)CCCC4 | 4.5µM* | 5 | -13% | ? | -2% | 1
CCCCN(C=O)c1c(CC)nc2ccc(C(=O)NCCOc3ccc(OC)cc3)cn12 | . | 8 | . | . | . | -3
FC(F)(F)c1cccc(NC(=S)N2CCN(c3cccc(C(F)(F)F)c3)CC2)c1 | -21% | -2 | -7% | 11µM* | 9% | 9
SMILES | VP16 counter | CtBP-E1A inh | MBNL1 CUG block | RORgamma inh | CBFb RUNX1 block | Six1-Eya2 blk
Nc1cccc(-c2nc3ccccc3[nH]2)c1 | -3% | 6 | 0% | ? | 4% | -4
FC(F)Oc1ccc(/C=N/NC(=S)Nc2cc(C(F)(F)F)ccc2Cl)cc1 | 5.6µM* | 0 | -12% | 1.3µM* | -4% | -4
CCNc1oc(-c2ccccc2F)nc1S(=O)(=O)c1ccccc1 | 2% | -8 | 7% | 14% | . | -14
O=C(O)c1ccccc1C=NNc1ccccn1 | . | -17 | . | . | . | 1
COc1ccc(/C=N/NC(=O)c2ccn[nH]2)cc1Cn1nc(C)c([N+](=O)[O-])c1C | -10% | . | 21% | ? | 3% | -2
COC(=O)c1cn[nH]c1NC(=S)Nc1ccc(Cl)c(Cl)c1 | ? | 6 | 7% | ? | 3% | 1
Cc1ccc(/C=C/C(=O)N2CCCC(C(N)=O)C2)o1 (configuration not stated) | 0% | 7 | . | 8% | 6% | 17
COc1ccccc1CCN1C(=S)NC(C)(C)CC1(C)O (configuration not stated) | 5.6µM* | -4 | 3% | 2.8µM* | -4% | -11
CCn1c(=S)[nH]c2cc(S(=O)(=O)N3CCCCC3)ccc21 | ? | -8 | 5% | 10µM* | -1% | -7
CC(=O)Nc1cccc(-c2ccnc3c2CC(C(=O)Nc2cccc(N(C)C)c2)O3)c1 (configuration not stated) | . | ? | . | . | . | -26
Cc1cccc(/C=N/N(CCO)C2=NS(=O)(=O)c3ccccc32)c1 | -3% | -81* | 5% | 23% | -30% | ?
CN1CCC(N(C)C(=S)NC(=O)c2cc(-c3cccc(Br)c3)nc3ccccc23)CC1 | 0.89µM* | 1 | 5% | 0.25µM* | -3% | 7
N#Cc1nccnc1S(=O)(=O)c1cccs1 | 3.5µM* | -1 | 19% | 3.2µM* | 16% | -9
CNc1ccc(Cl)nn1 | 1% | -2 | . | 3% | -1% | 4
Cc1ccc2nc(NC(=O)c3cccc(-c4cc5ccccc5oc4=O)c3)sc2c1 | -8% | -7 | -8% | ? | -3% | -8
CC(=O)N(C(C)=O)N1C(=O)c2cccc3c(N4CCOCC4)ccc(c23)C1=O | -6% | . | ? | -11% | 0% | 7
Cc1cc(C)c(S(=O)(=O)N2CCOC23CCN(S(C)(=O)=O)CC3)c(C)c1 | . | 5 | . | . | . | -4
Cc1nc2nc(N)nc(OCc3ccccc3)c2nc1C | . | -3 | . | . | . | -3
O=C(CCCN1C(=O)S/C(=C\c2ccccc2)C1=O)NNC(=O)c1ccccc1O | 2.5µM* | . | -2% | 0.45µM* | 14% | 0
Cc1ccc(-c2csc(NC(=S)NC(=O)c3cccs3)n2)cc1 | 0% | -17 | 7% | 2µM* | -4% | -5
CC1(C(=O)NC(=S)N(CCC#N)Cc2cccnc2)CC1(Cl)Cl (configuration not stated) | ? | . | 0% | 1.4µM* | 7% | .
CCOC(=O)c1c(C)[nH]c(C)c1C(=O)COC(=O)/C=C/c1cccc(Cl)c1 | -5% | -1 | 24% | 19% | -3% | 2
COC(=O)COc1ccc(S(=O)(=O)NCc2ccncc2)cc1 | 2.8µM* | 5 | -7% | ? | -11% | -2
